# Results published in PubChem BioAssay (NCATS).
# Several values for one entry are separate records, joined by “and”; a condition that tells them apart may be missing. Identical values can stand only once. Results filed as inconclusive are left out. Where a call stands in place of a potency, no number is given. Activity calls are given as the source filed them. Calls follow the shape of the dose curve; as a rule, active = well fitted curve in the direction sought with a large enough effect; inconclusive = small, poorly fitted or top-dose-only effect, or another doubt; inactive = no such curve, though single readings can be large; an effect the other way counts as inactive or inconclusive.
# Test system: not listed separately
# Test: qHTS Assay for Lipid Storage Modulators (AID 1519)
# Settings: Drosophila S3 cells, BODIPY lipid droplet/cell ratio, laser cytometry; measured here: lipid channel max response; cells loaded with oleic acid
# In short: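 Cells seeded at 5,000 per well were treated with compounds over a concentration series and loaded with oleic acid (400 uM, as added). Lipid droplet fluorescence (488 nm excitation, 500-530 nm channel) was read by laser-scanning cytometry and normalized to 20 uM Triacsin C.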
row,SMILES,max response
1,COc1c2c(cc3c1OCO3)CCN(C)C2,3.88%
2,O=C1c2ccccc2C(=O)c2ccccc21,29.4%
3,CNC(C)(C)Cc1ccccc1,-21.7% and 31.6%
4,CC[N+](CC)(CC)CCOc1cccc(OCC[N+](CC)(CC)CC)c1OCC[N+](CC)(CC)CC,-4.34%
5,NC(=O)CS(=O)C(c1ccccc1)c1ccccc1 (configuration not stated),10.7%

# Target: DNA repair nuclease/redox regulator APEX1 (Homo sapiens) (UniProt P27695)
# Sequence (P27695 whole entry, looked up): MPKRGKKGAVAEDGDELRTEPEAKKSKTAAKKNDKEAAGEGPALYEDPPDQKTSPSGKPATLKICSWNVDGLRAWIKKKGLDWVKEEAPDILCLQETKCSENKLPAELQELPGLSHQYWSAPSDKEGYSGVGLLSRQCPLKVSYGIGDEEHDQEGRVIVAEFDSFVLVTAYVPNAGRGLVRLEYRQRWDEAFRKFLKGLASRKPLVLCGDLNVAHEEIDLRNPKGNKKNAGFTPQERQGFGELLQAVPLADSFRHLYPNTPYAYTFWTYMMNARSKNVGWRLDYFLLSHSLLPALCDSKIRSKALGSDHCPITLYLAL
# Test: qHTS Validation Assay for Inhibitors of the Human Apurinic/apyrimidinic Endonuclease 1 (APE1) (AID 1705; also: potency is read from the fitted curve at half-maximal effect)
# Settings: purified APE1 endonuclease activity, fluorescence, titration; series mostly up to 57.1 µM
# In short: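 Endonuclease activity of human APE1 is followed as dequenching when the enzyme incises a tetrahydrofuran abasic site in a short duplex labelled 5'-TAMRA/3'-BHQ-2 (50 nM final), after 15 min enzyme–compound preincubation at room temperature.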
row,SMILES,Potency
1,CC(C)c1cccc(C(C)C)c1O,inactive
2,CCC1(c2ccc(N)cc2)CCC(=O)NC1=O (configuration not stated),inactive
3,O=C(CCCN1CCC2(CC1)C(=O)NCN2c1ccccc1)c1ccc(F)cc1,inactive
4,O=c1[nH]oc2c1CCNC2,inactive
5,C=C(C)[C@H]1CN[C@H](C(=O)O)[C@H]1CC(=O)O,inactive
6,CC(NC(C)(C)C)C(=O)c1cccc(Cl)c1 (configuration not stated),inactive
7,CC(C)(C)NCC(O)c1ccccc1Cl (configuration not stated),inactive
8,NCCc1ccc(O)cc1,inactive
9,C[C@]12CCC(=O)C=C1CC[C@@H]1[C@@H]2CC[C@]2(C)C(=O)CC[C@@H]12,inactive
10,O=C(O)CCCc1ccc(N(CCCl)CCCl)cc1,inactive
11,O=P1(N(CCCl)CCCl)NCCCO1 (configuration not stated),inactive
12,CCCCC/C=C\C/C=C\C/C=C\C/C=C\CCCC(=O)NCC(=O)O,28.2 µM (active)
13,CC(C)N(CCC(C(N)=O)(c1ccccc1)c1ccccn1)C(C)C (configuration not stated),inactive

# Test system: not listed separately
# Test: Counterscreen for APE1 Inhibitors: Fluorescent Dye Displacement Validation Assay (AID 1707)
# Settings: fluorescent dye displacement from DNA; series mostly up to 57.1 µM
# In short: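 Loss of Thiazole Orange fluorescence marks promiscuous DNA binders. The dye (250 nM) is mixed with 50 nM abasic-site dsDNA in pH7.5 Tris buffer containing MgCl2, then compounds are added and emission is read once.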
row,SMILES,outcome
1,CC(C)c1cccc(C(C)C)c1O,inactive
2,CCC1(c2ccc(N)cc2)CCC(=O)NC1=O (configuration not stated),inactive
3,O=c1[nH]oc2c1CCNC2,inactive
4,C=C(C)[C@H]1CN[C@H](C(=O)O)[C@H]1CC(=O)O,inactive
5,CC(NC(C)(C)C)C(=O)c1cccc(Cl)c1 (configuration not stated),inactive
6,CN1C(=O)CCS(=O)(=O)C1c1ccc(Cl)cc1 (configuration not stated),inactive
7,CC(C)(C)NCC(O)c1ccccc1Cl (configuration not stated),inactive
8,NCCc1ccc(O)cc1,inactive
9,C[C@]12CCC(=O)C=C1CC[C@@H]1[C@@H]2CC[C@]2(C)C(=O)CC[C@@H]12,inactive
10,Cn1c(=O)c2[nH]cnc2n(C)c1=O,inactive
11,O=C(O)CCCc1ccc(N(CCCl)CCCl)cc1,inactive
12,O=P1(N(CCCl)CCCl)NCCCO1 (configuration not stated),inactive
13,CCCCC/C=C\C/C=C\C/C=C\C/C=C\CCCC(=O)NCC(=O)O,inactive
14,CC(C)N(CCC(C(N)=O)(c1ccccc1)c1ccccn1)C(C)C (configuration not stated),inactive
